# PubChem BioAssay AID1159580 (chemical genetic matrix, 2015)
# Values joined by “and” are separate entries in the source; they are usually repeats but may differ in a detail not shown here. Equal values may be shown once. Screen size: about 5,500 compounds; about 2,000 (36%) were called active. Roughly 18% stayed inconclusive and do not appear here. No stated cut-off is given here; in the data, active means normalized growth mostly below about 0.91 (no sharp cut-off); inconclusive means no clear call, values can overlap the other calls; inactive means mostly above about 0.92. The list shows a part of the results.
# Experiment: chemical genetic growth profiling, strain panel (AID 1159580);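 further: tested at 20 µM; growth read once vehicle control cultures reached saturation at 30 °C; 1 = growth at the plate median or of vehicle wells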
# Conditions: S. cerevisiae deletion strains, growth OD
structure (smiles),measurement,setting,value
COc1ccc(C(=O)c2ccccc2O)c(O)c1,normalized growth,"locus YAL013W, strain DEP1, stronger effect = lower value",0.91 (inactive)
same,normalized growth,"locus YAL021C, strain ccr4, stronger effect = lower value",0.992 (inactive)
same,normalized growth,"locus YAL026C, strain drs2, stronger effect = lower value",0.815 (active)
same,normalized growth,"locus YAL030W, strain snc1, stronger effect = lower value",0.894 (active)
same,normalized growth,"locus YBL061C, strain skt5, stronger effect = lower value",0.818 (active)
same,normalized growth,"locus YBR009C, strain hhf1, stronger effect = lower value",0.806 (active)
same,normalized growth,"locus YBR021W, strain FUR4, stronger effect = lower value",0.817 (active)
same,normalized growth,"locus YBR023C, strain chs3, stronger effect = lower value",0.867 (active)
same,normalized growth,"locus YBR171W, strain sec66, stronger effect = lower value",0.823 (active)
same,normalized growth,"locus YBR229C, strain ROT2, stronger effect = lower value",0.95 (inactive)
same,normalized growth,"locus YBR231C, strain swc5, stronger effect = lower value",0.887 (active)
same,normalized growth,"locus YBR279W, strain paf1, stronger effect = lower value",0.902 (active)
same,normalized growth,"locus YCL011C, strain gbp2, stronger effect = lower value",0.876 (active)
same,normalized growth,"locus YCL016C, strain dcc1, stronger effect = lower value",0.905 (active)
same,normalized growth,"locus YCL029C, strain bik1, stronger effect = lower value",0.929 (inactive)
same,normalized growth,"locus YCL061C, strain MRC1, stronger effect = lower value",0.888 (active)
same,normalized growth,"locus YCL069W, strain vba3, stronger effect = lower value",0.869 (active)
same,normalized growth,"locus YCR088W, strain abp1, stronger effect = lower value",0.888 (active)
same,normalized growth,"locus YDL005C, strain med2, stronger effect = lower value",0.918 (inactive)
same,normalized growth,"locus YDL035C, strain GPR1, stronger effect = lower value",0.962 (inactive)
same,normalized growth,"locus YDL040C, strain nat1, stronger effect = lower value",0.893 (active)
same,normalized growth,"locus YDL074C, strain BRE1, stronger effect = lower value",0.845 (inactive)
same,normalized growth,"locus YDL101C, strain DUN1, stronger effect = lower value",0.944 (inactive)
same,normalized growth,"locus YDL134C, strain PPH21, stronger effect = lower value",0.933 (inactive)
same,normalized growth,"locus YDL185W, strain tfp1, stronger effect = lower value",0.921 (inactive)
same,normalized growth,"locus YDL192W, strain arf1, stronger effect = lower value",0.915 (active)
same,normalized growth,"locus YDR001C, strain nth1, stronger effect = lower value",0.888 (active)
same,normalized growth,"locus YDR069C, strain doa4, stronger effect = lower value",0.912 (inactive)
same,normalized growth,"locus YDR101C, strain arx1, stronger effect = lower value",0.949 (inactive)
same,normalized growth,"locus YDR137W, strain rgp1, stronger effect = lower value",0.43 (active)
same,normalized growth,"locus YDR150W, strain NUM1, stronger effect = lower value",0.961 (inactive)
same,normalized growth,"locus YDR159W, strain sac3, stronger effect = lower value",0.757 (active)
same,normalized growth,"locus YDR162C, strain NBP2, stronger effect = lower value",0.926 (inactive)
same,normalized growth,"locus YDR195W, strain ref2",1.2 [resistant] (active)
same,normalized growth,"locus YDR297W, strain sur2, stronger effect = lower value",0.878 (active)
same,normalized growth,"locus YDR318W, strain mcm21, stronger effect = lower value",0.91 (active)
same,normalized growth,"locus YDR334W, strain swr1, stronger effect = lower value",0.89 (active)
same,normalized growth,"locus YDR335W, strain msn5, stronger effect = lower value",0.889 (active)
same,normalized growth,"locus YDR388W, stronger effect = lower value",0.92 (active)
same,normalized growth,"locus YDR392W, strain spt3, stronger effect = lower value",0.417 (active)
same,normalized growth,"locus YDR502C, strain sam2, stronger effect = lower value",0.871 (active)
same,normalized growth,"locus YEL003W, strain gim4, stronger effect = lower value",0.83 (active)
same,normalized growth,"locus YEL037C, strain rad23, stronger effect = lower value",0.874 (active)
same,normalized growth,"locus YEL061C, strain CIN8 (second series), stronger effect = lower value",0.874 (active)
same,normalized growth,"locus YEL061C, strain CIN8, stronger effect = lower value",0.952 (inactive)
same,normalized growth,"locus YER015W, strain faa2, stronger effect = lower value",0.876 (active)
same,normalized growth,"locus YER016W, strain bim1, stronger effect = lower value",0.883 (active)
same,normalized growth,"locus YER110C, stronger effect = lower value",0.913 (inactive)
same,normalized growth,"locus YER111C, strain swi4, stronger effect = lower value",0.885 (active)
same,normalized growth,"locus YER155C, strain BEM2 (second series), stronger effect = lower value",0.444 (active)
same,normalized growth,"locus YER155C, strain BEM2, stronger effect = lower value",0.949 (inactive)
same,normalized growth,"locus YER167W, strain BCK2, stronger effect = lower value",0.951 (inactive)
same,normalized growth,"locus YFR010W, strain ubp6, stronger effect = lower value",0.902 (inactive)
same,normalized growth,"locus YGL078C, strain dbp3, stronger effect = lower value",0.947 (inactive)
same,normalized growth,"locus YGL086W, strain mad1, stronger effect = lower value",0.932 (inactive)
same,normalized growth,"locus YGL167C, strain pmr1, stronger effect = lower value",0.843 (active)
same,normalized growth,"locus YGL173C, strain kem1, stronger effect = lower value",0.817 (active)
same,normalized growth,"locus YGL227W, strain vid30, stronger effect = lower value",0.879 (active)
same,normalized growth,"locus YGL240W, strain doc1, stronger effect = lower value",0.734 (active)
same,normalized growth,"locus YGL248W, strain PDE1, stronger effect = lower value",0.876 (active)
same,normalized growth,"locus YGL253W, strain hxk2, stronger effect = lower value",0.799 (active)
same,normalized growth,"locus YGR078C, strain PAC10, stronger effect = lower value",0.903 (inactive)
same,normalized growth,"locus YGR135W, strain pre9, stronger effect = lower value",0.822 (active)
same,normalized growth,"locus YGR229C, strain SMI1, stronger effect = lower value",0.894 (inactive)
same,normalized growth,"locus YGR252W, strain gcn5, stronger effect = lower value",0.751 (active)
same,normalized growth,"locus YHR013C, strain ard1, stronger effect = lower value",0.725 (active)
same,normalized growth,"locus YHR027C, strain rpn1, stronger effect = lower value",0.883 (active)
same,normalized growth,"locus YHR030C, strain SLT2, stronger effect = lower value",0.922 (inactive) and 0.947 (inactive)
same,normalized growth,"locus YHR079C, strain IRE1 (second series), stronger effect = lower value",0.932 (inactive)
same,normalized growth,"locus YHR079C, strain IRE1, stronger effect = lower value",0.957 (inactive)
same,normalized growth,"locus YHR094C, strain hxt1, stronger effect = lower value",0.933 (inactive)
same,normalized growth,"locus YHR129C, strain ARP1, stronger effect = lower value",0.949 (inactive)
same,normalized growth,"locus YHR142W, strain chs7, stronger effect = lower value",0.722 (active)
same,normalized growth,"locus YHR200W, strain rpn10, stronger effect = lower value",0.937 (inactive)
same,normalized growth,"locus YIL066C, strain RNR3, stronger effect = lower value",0.946 (inactive)
same,normalized growth,"locus YIL073C, strain SPO22, stronger effect = lower value",0.84 (inactive)
same,normalized growth,"locus YIL125W, strain kgd1, stronger effect = lower value",0.943 (inactive)
same,normalized growth,"locus YIR030C, strain dcg1, stronger effect = lower value",0.918 (active)
same,normalized growth,"locus YJL092W, strain hpr5, stronger effect = lower value",0.876 (active)
same,normalized growth,"locus YJL095W, strain BCK1 (second series), stronger effect = lower value",0.727 (active)
same,normalized growth,"locus YJL095W, strain BCK1, stronger effect = lower value",0.676 (active) and 0.932 (inactive)
same,normalized growth,"locus YJL115W, strain asf1, stronger effect = lower value",0.91 (inactive)
same,normalized growth,"locus YJL129C, strain trk1, stronger effect = lower value",0.8 (active)
same,normalized growth,"locus YJL134W, strain LCB3, stronger effect = lower value",0.953 (inactive)
same,normalized growth,"locus YJL154C, strain vps35, stronger effect = lower value",0.884 (active)
same,normalized growth,"locus YJL164C, strain tpk1, stronger effect = lower value",0.798 (active)
same,normalized growth,"locus YJL166W, strain qcr8, stronger effect = lower value",0.881 (active)
same,normalized growth,"locus YJL168C, strain set2, stronger effect = lower value",0.938 (inactive)
same,normalized growth,"locus YJL187C, strain SWE1 (second series), stronger effect = lower value",0.896 (inactive)
same,normalized growth,"locus YJL187C, strain SWE1, stronger effect = lower value",0.88 (active)
same,normalized growth,"locus YJR043C, strain POL32, stronger effect = lower value",0.976 (inactive)
